Structures are written as SMILES. Measured potencies and affinities stand elsewhere. Activity calls are given as the source filed them.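 How the source made its calls: active means signal-lowering compounds whose fitted half-maximal concentration is at or below twice the top tested dose in every run; inconclusive means runs disagree, flat 30 to 70% inhibition, or poor curve fit; inactive means the rest.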

Chain of Protein S100-A4 (Homo sapiens) (P26447 whole entry, looked up): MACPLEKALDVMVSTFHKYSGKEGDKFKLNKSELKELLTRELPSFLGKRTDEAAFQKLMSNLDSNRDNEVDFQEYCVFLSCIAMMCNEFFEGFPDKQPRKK

The test has as its target Protein S100-A4 (Homo sapiens) (UniProt P26447). Put plainly: S100A4-myosin IIA binding inhibitor potency, dose response, biochemical, fluorescence polarization, cherry-picked hits (AID 687001). As to conditions: FP, S100A4/TAMRA-myosin IIA peptide binding; series mostly up to 11 µM.
For `CCn1c(=O)c2ccccc2n2c(SCC(N)=O)nnc12`, the result was inactive.

`CN(CC(=O)Nc1ccc(F)cc1)C(=O)CCc1nc2sc3c(c2c(=O)[nH]1)CCCC3`: the result was inactive.

In the case of `CN(C(=O)c1ccc(Br)o1)C1CCCCC1`, the molecule was classed as inactive.

Regarding `CC(C)NC(=O)c1ccc(COc2cc(Cl)ccc2Cl)o1`, the call was inactive.

In the case of `COc1ccc(C(=O)N(C)C2(C)CCS(=O)(=O)C2)cc1OC` (stereo not drawn), the outcome was inactive.

As for `O=C(CNC(=O)c1ccco1)NNC(=O)c1ccc(Br)cc1`, the molecule was classed as inactive.

As to `Cc1cc2cc(C#N)c(N3CCOCC3)nc2cc1Cl`, the result was inactive.

For the molecule `Cc1ccc(NC(=O)COC(=O)c2ccccc2F)cc1S(=O)(=O)N1CCCCC1`, the result was inactive.

`O=C(c1ccccc1F)N1CC(=O)N2[C@@H](CO)[C@H](c3ccc(C#Cc4ccccc4)cc3)[C@@H]2C1`: the outcome was inactive.

Consider `COC(=O)CCC(C)C1CCC2C3CCC4CC(O)CCC4(C)C3=CC(=O)C12C` (stereo not drawn), for which the result was inactive.

Consider `COc1ccc(NC(=O)Nc2ccc3c(c2)CC(=O)N([C@@H](C)CO)C[C@@H](C)[C@H](CN(C)Cc2ccccc2)O3)cc1`, for which the molecule was classed as inactive.

For the molecule `COc1ccc(C#Cc2ccc([C@H]3[C@H]4CN(S(=O)(=O)c5ccccc5)CCCCN4[C@H]3CO)cc2)cc1`, the result was inactive.

On to `Cc1cc(Br)ccc1NC(=O)CN(C)C(=O)c1ccc(-n2cncn2)c([N+](=O)[O-])c1`, for which the molecule was called inactive.

For the molecule `CCCNC(=O)N1[C@H](CO)[C@@H]2c3ccccc3N(C(=O)c3ccc(F)cc3)C[C@@H]21`, the molecule was called inactive.

On to `CCn1c(=S)sc2c(=O)n(CC(=O)Nc3ccc(C(C)=O)cc3)c(C)nc21`, for which the outcome was inactive.

Take `COCCCNc1nc2ccccc2nc1NS(=O)(=O)c1cc(Cl)ccc1Cl`: the molecule was called inactive.

`CCOC(=O)N1CCN(Cc2nc3cc([N+](=O)[O-])ccc3n2C)CC1`: the outcome was inactive.

Turning to `C[C@@H]1CN([C@H](C)CO)S(=O)(=O)c2ccc(C3=CCCCC3)cc2O[C@@H]1CN(C)Cc1ccccc1`, the molecule was classed as inactive.

In the case of `COc1ccc(C(CNC(=O)CNC(=O)c2ccc(F)cc2)N2CCCC2)cc1` (stereo not drawn), the call was inactive.

Take `O=C(NCCc1ccco1)C(=O)NCC1OCCCN1S(=O)(=O)c1cc(F)ccc1F` (stereo not drawn): the outcome was inactive.

`C[C@@H]1CN([C@H](C)CO)C(=O)c2cccc(NC(=O)C3CCCCC3)c2O[C@@H]1CN(C)Cc1ccc(Oc2ccccc2)cc1`: the molecule was classed as inactive.

For the molecule `O=C(OCC(=O)N1CCCC1=O)c1ccc(Cl)cc1[N+](=O)[O-]`, the call was inactive.

Regarding `COCC(=O)Nc1ccc2c(c1)[C@@H]1C[C@@H](CC(=O)N3CCOCC3)O[C@@H](CO)[C@@H]1O2`, the molecule was called inactive.

For the molecule `O=C(C[C@@H]1CC[C@@H](NC(=O)Cc2cccnc2)[C@H](CO)O1)Nc1ccc(-c2ccccc2)cc1`, the result was inactive.

With `O=C(CNC(=O)c1ccc(Cl)cc1Cl)OCc1cn2cc(Br)ccc2n1`, the outcome was inactive.

Turning to `CN1CCN(C(CNC(=O)C(=O)Nc2ccc3c(c2)OCO3)c2ccc(F)cc2)CC1` (stereo not drawn), the outcome was inactive.

Take `CC1(C(=O)Nc2cnc3ccccc3c2)CCN1Cc1cc2ccccc2o1` (stereo not drawn): the call was inactive.

On to `Cc1noc(C)c1S(=O)(=O)N(C)C[C@H]1Oc2ccc(N(C)C)cc2CC(=O)N([C@H](C)CO)C[C@H]1C`, for which the call was inactive.

Consider `O=Cc1ccc(N2N=C(c3ccccc3)CC2c2ccccc2)cc1` (stereo not drawn), for which the outcome was inactive.

As for `COC(=O)[C@@H]1[C@@H](CO)[C@@H]2Cn3c(ccc(-c4ccccc4)c3=O)[C@@H]2N1C(=O)CC1CC1`, the molecule was called inactive.

As to `COc1ccc(/C=C(\C#N)C(=O)c2cccn2C)cc1`, the call was inactive.

Consider `O=C(NCC[C@H]1CC[C@H](NS(=O)(=O)c2ccccc2)[C@@H](CO)O1)c1cc(Cl)cc(Cl)c1`, for which the molecule was called inactive.

Regarding `N#Cc1ccc(-c2ccc([C@@H]3[C@@H](CO)N4C(=O)CN(C(=O)C5CC5)C[C@H]34)cc2)cc1`, the molecule was classed as inactive.

As for `CNC[C@@H]1Oc2ccc(NC(=O)Nc3cccc4ccccc34)cc2C(=O)N([C@H](C)CO)C[C@@H]1C`, the call was inactive.

As for `COc1ccccc1NC(=O)N[C@H]1CC[C@H](CCNS(=O)(=O)c2ccc(Cl)cc2)O[C@H]1CO`, the call was inactive.

As to `CCNC(=O)C[C@@H]1CC[C@@H](NS(=O)(=O)c2ccc(F)cc2)[C@H](CO)O1`, the molecule was called inactive.

For the molecule `Cc1[nH]c(C)c(S(=O)(=O)N2CCN(c3ccccc3F)CC2)c1C(=O)N1CCCCC1`, the call was inactive.

Consider `CC(=O)N1c2ccc(S(=O)(=O)N3CCC(C(=O)Nc4ncccc4C)CC3)cc2CC1C` (stereo not drawn), for which the outcome was inactive.
